Experimental findings from PubChem BioAssay (NCATS) are described below.

Assay [1] concerns the target Retinoic acid receptor RXR-alpha (Homo sapiens) (UniProt P19793). Nature of the assay: qHTS assay for small molecule agonists of retinoid X receptor alpha signaling (AID 588544; calls by dose curve;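 note: 0% = DMSO basal wells and 100% = reference agonist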). Background: qHTS replaces the single test concentration by a dilution series.
Assay [2] concerns the target Thyroid hormone receptor beta (Homo sapiens) (UniProt P10828). Nature of the assay: qHTS assay for small molecule agonists of thyroid hormone receptor beta signaling (AID 588545; calls by dose curve). The essentials: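 In this cell-based screen, titrated compounds act on HEK 293 cells held in medium with 2% charcoal/dextran FBS, NEAA and pyruvate for 18 hrs at 37 C. Responses are expressed relative to T3 (10 nM) as 100% and basal DMSO as 0%.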

Assay [3] is described as follows: qHTS assay for small molecule antagonists of retinoid X receptor alpha signaling (AID 588546; active = well fitted inhibition curve with a large enough effect in the signal ratio, with a control signal flat, not every such curve was filed as active; the % refers to the signal ratio;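 note: cells stimulated with 9-cis-retinoic acid as agonist; % is set by controls: 0 for no effect and ±100 for the full control effect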). The note with it: HEK293T RXRa-UAS-bla, beta-lactamase ratio, antagonist mode; measured here: W530 green channel, cytotoxicity proxy. Put shortly: (§1)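 Beta-lactamase reporter inhibition, read as CCF4 fluorescence ratio (ex 405, em 460/530 nm) after 2 h at RT. HEK293T UAS-bla cells, 2500/well, were stimulated with 9-cis-RA at 500 or 100 nM final alongside test compound for 18 h at 37 C.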

For assay [4], the target named is Retinoic acid receptor RXR-alpha (Homo sapiens) (UniProt P19793). Described as above. The settings on record: HEK293T RXRa-UAS-bla, beta-lactamase ratio, antagonist mode. The essentials:
as §1

In assay [5] the target is Thyroid hormone receptor beta (Homo sapiens) (UniProt P10828). Nature of the assay: qHTS assay for small molecule antagonists of thyroid hormone receptor beta signaling (AID 588547; active = well fitted inhibition curve with a large enough effect in the signal ratio, with a control signal flat, not every such curve was filed as active; the % refers to the signal ratio;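 note: cells stimulated with 0.4 nM T3 agonist during compound exposure; series mostly up to about 77 µM; % is set by controls: 0 for no effect and ±100 for the full control effect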). The note with it: TR-UAS-bla HEK293, beta-lactamase ratio, antagonist mode, 18 h. The essentials: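 TR-UAS-bla GripTite HEK293 cells in 2% charcoal/dextran FBS medium were preincubated 4 h at 37 C, given compound (0.59 nM to 92 uM) plus 0.4 nM T3 (final) for 18 h, then CCF4 for 2 h at RT; Hill fit gave IC50.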
Chain of Thyroid hormone receptor beta (Homo sapiens) (P10828 whole entry, looked up): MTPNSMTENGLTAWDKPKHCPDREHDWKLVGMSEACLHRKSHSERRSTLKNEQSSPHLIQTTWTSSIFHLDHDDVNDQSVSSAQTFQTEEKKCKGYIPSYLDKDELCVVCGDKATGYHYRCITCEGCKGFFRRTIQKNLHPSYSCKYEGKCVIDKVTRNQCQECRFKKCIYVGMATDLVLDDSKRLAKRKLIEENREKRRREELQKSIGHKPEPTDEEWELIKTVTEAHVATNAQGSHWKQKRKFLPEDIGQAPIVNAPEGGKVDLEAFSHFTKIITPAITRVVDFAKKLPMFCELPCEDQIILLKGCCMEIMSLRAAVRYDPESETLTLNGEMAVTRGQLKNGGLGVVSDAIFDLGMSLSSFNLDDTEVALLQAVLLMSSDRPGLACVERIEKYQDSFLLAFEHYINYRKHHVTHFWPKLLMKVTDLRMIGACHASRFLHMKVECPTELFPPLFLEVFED

Assay [6] addresses Voltage-gated inwardly rectifying potassium channel KCNH2 (Homo sapiens) (UniProt Q12809). Kind of assay: qHTS Assay for Small Molecule Inhibitors of the Human hERG Channel Activity (AID 588834).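 Note: lower thallium flux fluorescence means stronger hERG block; nearly all actives have a fitted effect of over 50% in size.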 Note: potency is the fitted concentration of half-maximal effect. The essentials: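 hERG-BacMam U2OS, 2000 cells/well; 0.7X FluxOR loading 1 hr RT dark; cpd ~10 min 37 °C; stim buffer; FDSS fluorescence 2 min @ 1 s; AC50 Hill fit.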
For assay [7], the target named is Luciferin 4-monooxygenase (Photinus pyralis) (UniProt P08659). Nature of the assay: Biochemical firefly luciferase enzyme assay for NPC (AID 624030).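 Note: purified P. pyralis luciferase at 10 nM with luciferin and ATP substrate; series mostly up to about 59 µM; 0% = DMSO and -100% = full luciferase inhibition by PTC124 control; nearly all actives have a fitted effect of over 70% in size.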 The essentials:
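Counter-screen for direct inhibition of the luciferase enzyme by approved-drug library compounds, run at 10 nM enzyme in 50 mM Tris acetate (final). Luminescence was read within 5 min of enzyme-buffer addition and normalized to PTC124 versus DMSO (0%).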

Assay [8] in a line: S16 Schwann cell PMP22 intronic element firefly luciferase assay (AID 624032). Note: nearly all actives have a fitted effect of over 30% in size. Note: potency is the fitted concentration of half-maximal effect. The essentials:
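Rat S16 Schwann cells stably carrying a PMP22 intronic element-driven Fluc reporter were seeded overnight, then exposed to compounds for 24 h at 37 °C. Luminescence was normalized to PTC124 (positive control) and DMSO (0% activity).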

Assay [9] can be described thus: qHTS for Inhibitors of the vitamin D receptor (VDR): Hit Validation using a Texas Red Assay (AID 602201). Note: potency is the fitted concentration of half-maximal effect. The note with it: VDR coregulator binding, Texas Red fluorescence polarization; agonist-bound VDR ligand-binding domain. Put shortly: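 Fluorescence polarization (Ex 595/Em 615 nm) of Texas Red (7 nM) with 1.5 uM VDR-LBD and LG19078 (final concentrations). Compounds were incubated for 2 hours at room temperature.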

Assay [10] can be described thus: S16 Schwann cell viability assay (CellTiter-Glo assay) (AID 624031). Note: nearly all actives have a fitted effect of over 70% in size. Note: potency is the fitted concentration of half-maximal effect. The essentials:
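Following overnight culture in 10% FBS DMEM, parental S16 rat Schwann cells are dosed for 24 h at 37 °C. Viability is read as CellTiter-Glo luminescence and expressed as % activity relative to DMSO (0%) and no-cell wells.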
A general note: In ATP-based viability assays light output follows the ATP content of the culture.

SMILES strings stand for the structures. “And” between values parts separate entries of the source, which are not always exact repeats. Equal entries are not always repeated. Records with an inconclusive call do not appear. A structure can be active in one record and inactive in another. The source made the active and inactive calls. Unless noted, calls come from the whole dose curve; as a rule, active = well fitted curve in the direction sought with a large enough effect; inconclusive = small, poorly fitted or top-dose-only effect, or another doubt; inactive = no such curve, though single readings can be large; an effect the other way counts as inactive or inconclusive.

Chain of Retinoic acid receptor RXR-alpha (Homo sapiens) (P19793 whole entry, looked up): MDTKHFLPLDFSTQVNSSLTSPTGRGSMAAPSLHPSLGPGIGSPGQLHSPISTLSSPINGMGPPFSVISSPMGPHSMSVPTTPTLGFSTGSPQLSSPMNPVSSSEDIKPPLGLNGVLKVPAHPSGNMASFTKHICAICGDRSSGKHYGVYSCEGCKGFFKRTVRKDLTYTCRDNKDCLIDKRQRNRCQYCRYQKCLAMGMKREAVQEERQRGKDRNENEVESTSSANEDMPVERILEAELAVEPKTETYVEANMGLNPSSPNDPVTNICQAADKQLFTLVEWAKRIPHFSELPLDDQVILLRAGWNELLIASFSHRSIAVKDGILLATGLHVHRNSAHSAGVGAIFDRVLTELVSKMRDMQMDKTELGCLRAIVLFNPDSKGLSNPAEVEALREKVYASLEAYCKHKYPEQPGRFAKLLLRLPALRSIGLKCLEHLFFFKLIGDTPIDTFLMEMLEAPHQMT
Chain of Voltage-gated inwardly rectifying potassium channel KCNH2 (Homo sapiens) (Q12809 whole entry, looked up): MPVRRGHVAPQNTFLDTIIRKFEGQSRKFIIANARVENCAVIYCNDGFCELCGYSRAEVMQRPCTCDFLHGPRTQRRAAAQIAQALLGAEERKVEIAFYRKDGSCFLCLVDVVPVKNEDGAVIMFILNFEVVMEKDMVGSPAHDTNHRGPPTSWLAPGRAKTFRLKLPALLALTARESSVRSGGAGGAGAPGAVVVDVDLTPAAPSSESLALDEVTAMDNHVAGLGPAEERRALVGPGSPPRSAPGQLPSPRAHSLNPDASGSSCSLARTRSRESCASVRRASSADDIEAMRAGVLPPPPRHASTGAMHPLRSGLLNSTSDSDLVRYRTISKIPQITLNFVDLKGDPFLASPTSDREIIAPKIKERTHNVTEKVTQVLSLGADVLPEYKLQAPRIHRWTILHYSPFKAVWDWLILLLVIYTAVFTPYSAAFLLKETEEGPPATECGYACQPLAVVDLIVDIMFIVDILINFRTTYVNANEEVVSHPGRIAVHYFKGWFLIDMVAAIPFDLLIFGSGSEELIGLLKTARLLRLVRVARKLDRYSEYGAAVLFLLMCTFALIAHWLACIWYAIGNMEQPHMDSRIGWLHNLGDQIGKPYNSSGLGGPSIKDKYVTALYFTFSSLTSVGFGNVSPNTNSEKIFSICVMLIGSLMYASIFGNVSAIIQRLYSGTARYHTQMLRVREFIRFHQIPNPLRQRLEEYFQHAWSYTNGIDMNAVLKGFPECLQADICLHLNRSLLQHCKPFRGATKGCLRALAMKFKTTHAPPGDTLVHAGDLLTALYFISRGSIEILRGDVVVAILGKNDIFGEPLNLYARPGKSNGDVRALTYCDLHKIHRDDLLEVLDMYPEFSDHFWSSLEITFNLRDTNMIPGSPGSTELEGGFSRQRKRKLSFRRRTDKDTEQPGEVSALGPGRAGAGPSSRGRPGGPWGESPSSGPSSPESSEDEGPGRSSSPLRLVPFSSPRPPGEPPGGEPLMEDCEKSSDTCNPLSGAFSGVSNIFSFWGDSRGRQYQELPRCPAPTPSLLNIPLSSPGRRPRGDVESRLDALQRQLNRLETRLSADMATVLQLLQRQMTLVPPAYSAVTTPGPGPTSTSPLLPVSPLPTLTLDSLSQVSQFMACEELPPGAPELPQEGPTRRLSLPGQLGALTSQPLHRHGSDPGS
Chain of Luciferin 4-monooxygenase (Photinus pyralis) (P08659 whole entry, looked up): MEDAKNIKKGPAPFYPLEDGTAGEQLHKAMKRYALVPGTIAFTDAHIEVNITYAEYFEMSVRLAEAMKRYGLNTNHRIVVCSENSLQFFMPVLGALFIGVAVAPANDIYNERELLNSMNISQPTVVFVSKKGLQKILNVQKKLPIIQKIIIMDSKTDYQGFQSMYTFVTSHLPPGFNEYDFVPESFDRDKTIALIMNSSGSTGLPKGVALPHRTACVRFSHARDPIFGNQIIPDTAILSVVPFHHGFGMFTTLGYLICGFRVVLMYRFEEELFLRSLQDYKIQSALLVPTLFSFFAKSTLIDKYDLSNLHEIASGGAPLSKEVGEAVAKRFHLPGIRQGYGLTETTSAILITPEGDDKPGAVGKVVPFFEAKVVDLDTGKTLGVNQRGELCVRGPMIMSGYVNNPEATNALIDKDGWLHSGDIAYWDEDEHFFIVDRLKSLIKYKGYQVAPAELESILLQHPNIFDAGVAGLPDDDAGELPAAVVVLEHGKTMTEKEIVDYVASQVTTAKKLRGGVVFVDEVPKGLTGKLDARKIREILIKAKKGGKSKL

Turning to `O=C(O)c1cc(O)c(O)c(O)c1`, the result in assay [1] and in assay [2] was inactive. Moreover, the max response in [3] was 3.69%; in assay [4] it was -2.74% (inactive). Besides, the activity change % (negative = inhibition) in [5] is -16.5% (inactive). Further, the Potency entry in assay [6], in assay [7] and in assay [8] was “inactive” throughout.
On to `Nc1ccc(O)c([N+](=O)[O-])c1`, for which the outcome in assay [1] and in assay [2] was inactive. The max response in [3] was -7.08% and 0.284%; in [4], 32% (inactive) and 10.1% (inactive). Further, in assay [5], the activity change % (negative = inhibition) was 3.22% (inactive) and -23.9% (inactive). Moreover, the Potency entry in [6] is “inactive”.
With `CCCCC1C(=O)N(c2ccccc2)N(c2ccc(O)cc2)C1=O` (centres undefined), in assay [9], the Potency was 15.8 µM (active).
`COC(=O)C1=C(C)NC(C)=C(C(=O)OCC(C)C)C1c1ccccc1[N+](=O)[O-]` (centres undefined): the Potency in assay [8] is 32.2 µM (active).
As for `CCCC(=O)OC[C@@H](OC(=O)CCC)[C@@H](OC(=O)CCC)[C@H](Cn1c2nc(=O)[nH]c(=O)c-2nc2cc(C)c(C)cc21)OC(=O)CCC`, the Potency was 10 µM (active) in [6] and 14.4 µM (active) in assay [8].
As to `COc1cc(/C=C/C(=O)CC(=O)/C=C/c2ccc(O)c(OC)c2)ccc1O`, in assay [10], the Potency entry is “inactive”. The Potency in assay [8] is 20.3 µM (active).
`CC1(C)[C@@H](O)CC[C@]2(C)[C@H]3C(=O)C=C4[C@@H]5C[C@@](C)(C(=O)O)CC[C@]5(C)CC[C@@]4(C)[C@]3(C)CC[C@@H]12`: the Potency result in [7] and in [10] was “inactive” each time. The Potency in [8] was 8.09 µM (active).
On to `O=C(O)[C@H](CC(=O)N1C[C@H]2CCCC[C@H]2C1)Cc1ccccc1`, for which the Potency entry in [6], in assay [10] and in assay [8] was “inactive” in each case.
`CCOC(=O)c1ccccc1O`: the Potency result in assay [6], in [10] and in [8] was “inactive” each time.
Regarding `CC(N)C(=O)OC(C)(C)Cc1ccc(Cl)cc1` (centres undefined), the Potency result in assay [10] and in assay [8] was “inactive” in each case.
On to `O=C1CN(/N=C/c2ccc(-c3ccc([N+](=O)[O-])cc3)o2)C(=O)N1`, for which the Potency result in assay [7], in assay [10] and in assay [8] was “inactive” in each case.
For `Cc1[nH]cnc1CN1CCc2c(c3ccccc3n2C)C1=O`, the Potency entry in [10] and in assay [8] was “inactive” in each case.
On to `O=C(O)COc1ccc(C(=O)c2cccs2)c(Cl)c1Cl`, for which the Potency result in assay [6], in assay [10] and in assay [8] was “inactive” throughout.
`CCC1C(=O)OCC1Cc1cncn1C` (centres undefined): the Potency entry in [7], in [10] and in [8] was “inactive” throughout.
With `C=CC(N)CCC(=O)O` (centres undefined), the Potency result in [6], in [10] and in [8] was “inactive” in each case.
With `CCCCCCOc1ccccc1C(N)=O`, the Potency result in [6], in [10] and in [8] was “inactive” in each case.
Take `Cc1cc(O)c2ccccc2c1O`: in assay [6], the Potency result was “inactive”. Besides, the Potency was 12.8 µM (active) in assay [10] and 25.6 µM (active) in assay [8].
For the molecule `Cc1ccc(O)c(-n2nc3ccccc3n2)c1`, the Potency result in assay [6], in [10] and in assay [8] was “inactive” each time.
In the case of `Nc1c(CC(=O)O)cccc1C(=O)c1ccc(Br)cc1`, the Potency entry in assay [6], in assay [10] and in assay [8] was “inactive” each time.
As for `CN1[C@@H]2CC[C@H]1CC(OC(=O)C(CO)c1ccccc1)C2` (some centres undefined), the Potency entry in assay [10] and in [8] was “inactive” throughout.
As for `CN(C)c1ccc(C(=C2C=CC(=[N+](C)C)C=C2)c2ccccc2)cc1`, the Potency in [6] was 7.08 µM (active). Besides, the Potency result in assay [8] is “inactive”.
As for `Cc1c(Nc2ncccc2C(=O)O)cccc1C(F)(F)F`, the Potency entry in assay [6], in assay [10] and in [8] was “inactive” throughout.
For `CC(C(=O)O)c1ccc2c(c1)[nH]c1ccc(Cl)cc12` (centres undefined), the Potency entry in [6], in assay [10] and in [8] was “inactive” each time.
For `O=C(CCN1CCN(CCO)CC1)N1c2ccccc2Sc2ccc(C(F)(F)F)cc21`, the Potency entry in [7] and in [10] was “inactive” each time.
With `Cc1ccc(C(=O)c2ccc(CC(=O)O)n2C)cc1`, the Potency entry in assay [6], in assay [10] and in [8] was “inactive” throughout.
Regarding `C=CCN1C(=O)C(CC(C)C)NC1=S` (centres undefined), the Potency result in [6], in assay [10] and in assay [8] was “inactive” each time.
In the case of `CCOc1ccc2nc(S(N)(=O)=O)sc2c1`, the Potency result in assay [6], in assay [10] and in assay [8] was “inactive” each time.
For `NC(=O)C(c1ccccc1)(c1ccccc1)[C@@H]1CCN(CCc2ccc3c(c2)CCO3)C1`, the Potency entry in assay [10] was “inactive”.
Take `CC1OC1P(=O)(O)O` (centres undefined): the Potency result in [10] and in [8] was “inactive” each time.
Consider `Cc1ccccc1CNc1ncnc2c1ncn2C1OC(CO)C(O)C1O` (centres undefined), for which the Potency result in assay [6], in [10] and in [8] was “inactive” in each case.
Take `O=C(/C=C/c1ccccc1)NCCO`: the Potency entry in [10] and in [8] was “inactive” in each case.
For `CCCCC[C@H](O)/C=C/[C@@H]1[C@@H](C/C=C\CCCC(=O)O)[C@@H](O)C[C@H]1O`, the Potency result in [6], in [10] and in [8] was “inactive” each time.
Consider `O=C(Nc1ccc(C(=O)O)c(O)c1)c1ccccc1`, for which the Potency entry in assay [6], in assay [10] and in [8] was “inactive” in each case.
Consider `O=C(O)/C=C/C(O)c1ccc(Cl)cc1` (centres undefined), for which the Potency result in assay [6], in assay [10] and in assay [8] was “inactive” throughout.
With `Cc1nc2ccccc2n1Cc1ccc(Cl)cc1`, the Potency entry in [6] and in assay [8] was “inactive” in each case.
In the case of `[O-][n+]1ccccc1SSc1cccc[n+]1[O-]`, in assay [6], the Potency result is “inactive”. The Potency in assay [10] was 12.8 µM (active); in [8], 0.361 µM (active).
As for `COc1ccc(-c2cc(=S)ss2)cc1`, the Potency entry in assay [6], in assay [10] and in [8] was “inactive” throughout.
Turning to `c1ccc2sc(SN3CCOCC3)nc2c1`, the Potency entry in assay [6], in assay [10] and in [8] was “inactive” in each case.
Take `COc1cc2c3cc1Oc1cc(ccc1O)C[C@@H]1c4c(cc(OC)c(O)c4Oc4ccc(cc4)C[C@@H]3N(C)CC2)CC[N+]1(C)C`: the Potency entry in [6], in assay [10] and in [8] was “inactive” in each case.
Consider `CCCCCCCCCCCC(=O)[O][Sn]([CH2]CCC)([CH2]CCC)[O]C(=O)CCCCCCCCCCC`, for which the Potency result in [6] and in [10] was “inactive” in each case. The Potency in assay [8] is 9.07 µM (active).
Consider `O=c1[nH]c2ccccc2n1CCCN1CCN(C(c2ccccc2)c2ccccc2)CC1`, for which the values for the Potency in assay [6] and in assay [8] were 3.55 µM (active) and 8.09 µM (active), respectively.
